Results on 40 compounds are retold here after PubChem BioAssay (Tox21).

Records with an inconclusive call do not appear. Values without a mark were called inactive. Calls of active or inactive are those of the source. The call rests on the fitted dose curve; in most records, active means well fitted cell-killing curve with a large enough effect in the repeat runs; inconclusive means weak or mixed curves, or effect the other way; inactive means no such curve, though single readings can be large or run the other way.
On the % scale 0 is the no-effect control and ±100 the full control effect.

The nature of the experiment: qHTS assay to identify small molecule agonists of the vitamin D receptor (VDR) signaling pathway - cell viability counter screen (AID 743224). Further: nearly all actives have a fitted effect of over 50% in size. The note with it: VDR-bla HEK293T viability, CellTiter-Glo luminescence, 16 h; series mostly up to 62.6 µM. An excerpt: U.S. Tox21 Program National Center for Advancing Translational Sciences [NCATS] NIH Chemical Genomics Center [NCGC] U.S. Environmental Protection Agency [EPA] National Institutes of Environmental Health Sciences [NIEHS] National Toxicology Program [NTP] U.S. Food and Drug Administration [FDA] Tox21 Assay Overview: The vitamin D receptor (VDR), a member of nuclear hormone receptor superfamily, plays a critical role in calcium homeostasis and bone metabolism. It is also involved in cell differentiation and growth, and thrombogenicity. […] The cytotoxicity of the Tox21 compound library against the VDR-bla cell line was tested in parallel by measuring the cell viability using CellTiter-Glo assay (Promega, Madison, WI) in the same wells.
Tox21 Assay Protocol Summary: VDR-bla cells were dispensed at 2,000 cells/6 uL/well into black wall/clear-bottom 1536-well plates using a Multidrop Combi (Thermo Fisher Scientific, Waltham, MA) dispenser. After the assay plates were incubated at a 37C and 5% CO2 for 4 h, 23 nL of compounds dissolved in DMSO, positive controls or DMSO only was transferred to the assay plate by a Pintool station (Kalypsys, San Diego, CA). The plates were incubated at 37C and 5% CO2 for 16 h. After 1 uL of LiveBLAzerTM B/G FRET substrate was added using a Bioraptr Flying Reagent Dispenser (FRD) workstation (Beckman Coulter, Indianapolis, IN, USA), the plates were incubated at room temperature for 2 h, and fluorescence intensity was measured by an Envision plate reader (PerkinElmer, Shelton, CT). For cell viability readout that measures cytotoxicity, 3 ul/well of CellTiter-Glo reagent was added into the assay plates using a FRD. After 30 min incubation at room temperature, the luminescence intensity in the plates was measured using a ViewLux (PerkinElmer) plate reader.
In the case of `CC1(C)[C@@H]2CC[C@@]1(C)[C@H](O)C2`, the compound was called inactive.
Same read-out and setting: the same measure for `CN(C)C(=O)Oc1cccc([N+](C)(C)C)c1`: “inactive”.
On the same count and under the same terms, the same measure for `CC1CCC(CO)CC1` (stereo not given): “inactive”.
Regarding `CCN[C@@H]1C[C@H](N)[C@@H](OC2OC(CN)=CCC2N)[C@H](O)[C@H]1O[C@H]1OC[C@](C)(O)[C@H](NC)[C@H]1O` (stereo not given in full), the activity change, negative = cytotoxicity was 0.0384% [at 0.55 µM].
`CC12CCC(C(=O)C1=O)C2(C)C` (stereo not given): the compound was called inactive.
On to `Cc1ncc([C@@H](CCCCCCc2ccc3c(n2)NCCC3)CC(=O)O)cn1`, for which the call was inactive.
The same measure, in the same setting: the same measure for `C=C(C)C(=O)OCC1CCCO1` (stereo not given): “inactive”; for `N[C@H](C(=O)O)[C@@H](O)c1ccc(O)c(O)c1`: “inactive”.
The same measure, in the same setting: the same measure for `CC(=O)C1CCCCC1=O` (stereo not given): “inactive”.
Same read-out and setting: the same measure for `CN(C)CCCCCCN(C)C`: “inactive”; for `CC(C)(C#N)Nc1nc(Cl)nc(NC2CC2)n1`: “inactive”.
Regarding `[Ca+2]`, the compound was classed as inactive.
Regarding `CC(C)COC(=O)c1ccc(N)cc1`, the call was inactive.
For the compound `COc1cccc(OC)c1C(=O)N[C@@H]1C(=O)N2[C@@H]1SC(C)(C)[C@@H]2C(=O)O`, the compound was classed as inactive.
On to `Cc1cc(C)c(N=Nc2c(O)c(S(=O)(=O)O)cc3cc(S(=O)(=O)O)ccc23)cc1C`, for which the activity change, negative = cytotoxicity was -8.28% [at 5.95 µM].
`COc1c(N2CCNC(C)C2)c(F)cc2c(=O)c(C(=O)O)cn(C3CC3)c12` (stereo not given): the compound was classed as inactive.
Same read-out and setting: the same measure for `C=C(C)C(=O)OCCOCCOCCOCCOC(=O)C(=C)C`: “inactive”; for `NCCCC[C@H](N[C@@H](CCc1ccccc1)C(=O)O)C(=O)N1CCC[C@H]1C(=O)O`: “inactive”.
Same read-out and setting: the same measure for `Cc1nc(C2CCCCC2)c(-c2ccc(S(N)(=O)=O)c(F)c2)o1`: “inactive”.
With `Cc1ccnc(NS(=O)(=O)c2ccc(N)cc2)n1`, the compound was classed as inactive.
`CCOC(=O)COC(=O)c1ccccc1C(=O)OCC`: the outcome was inactive.
On the same count and under the same terms, for `Nc1ccccn1` the value was “inactive”.
Take `C1CCC2(CCCCO2)OC1`: the compound was classed as inactive.
The same measure, in the same setting: the same measure for `CO[C@@]1(NC(=O)C(C(=O)O)c2ccc(O)cc2)C(=O)N2C(C(=O)O)=C(CSc3nnnn3C)CO[C@@H]21` (stereo not given in full): “inactive”.
For `COCCOC[C@H](CC1(C(=O)NC2CCC(C(=O)O)CC2)CCCC1)C(=O)Oc1ccc2c(c1)CCC2` (stereo not given in full), the call was inactive.
On the same count and under the same terms, the same measure for `CC(C)NNC(=O)c1ccncc1`: “inactive”; for `c1ccc(CCc2ccccc2)cc1`: “inactive”; for `CCO[Si](OCC)(OCC)c1ccccc1`: “inactive”.
With `Cc1onc(-c2c(Cl)cccc2Cl)c1C(=O)Cl`, the outcome was inactive.
For the compound `CC1=NN(c2cc(S(=O)(=O)O)ccc2Cl)C(=O)C1N=Nc1ccccc1` (stereo not given), the compound was called inactive.
Still for that read-out and setting: for `CC(=O)Oc1cccc(C)c1` the value was “inactive”; for `CCCCCC(C)N` (stereo not given), “inactive”; for `CCCCCCCCCCCCCCC(=O)O`, “inactive”.
Same read-out and setting: for `Cc1ccc(C(=O)c2ccc(CC(=O)O)n2C)cc1` the value was “inactive”.
On the same count and under the same terms, the same measure for `N[C@@H](CCC(=O)O)C(=O)O`: “inactive”; for `c1ccc(Cc2ccccc2)cc1`: “inactive”.
Consider `COC(=O)C1=C(C)NC(C)=C(C(=O)OC(C)C)C1c1cccc2nonc12` (stereo not given), for which the outcome was inactive.
As for `CCOC(=O)CCC(=O)OCC`, the outcome was inactive.
Still for that read-out and setting: for `CCC(C(=O)NC(=O)NC(C)=O)c1ccccc1` (stereo not given) the value was “inactive”; for `CCCCCCCCCCCCCCCCCCO`, “inactive”.
